Shiga toxin inh = inhibitors of Shiga toxin in Vero cells; Vero cells, Shiga toxin protein synthesis inhibition reporter; inhibition, % at 38.7 µM; 290,000 tested, 9.2% active; in the data active = inhibition mostly above about 28%, no sharp cut-off; inactive = mostly below about 43%; note: 0% is about no effect
CHX counter = affects cycloheximide protein synthesis inhibition readout, counter-screen. cell reporter, cycloheximide protein synthesis inhibition counterscreen. max response, %. 300,000 tested, 12% active; in the data active = max response mostly above about 13%, no sharp cut-off; inactive = mostly below about 14%; note: read at 38.3 µM for the half of the compounds with a filed dose; 0% is about no effect
Sm TGR block = S. mansoni TGR enzyme inhibition; Q962Y6; purified TGR, DTNB reduction, TNB absorbance 405 nm; Potency, µM (doses to about 114 µM), for the others: at the highest dose activity change, negative = inhibition, most hits filed as inhibitors; 360,000 tested, 3% active; AID 485364; active = well fitted inhibition curve with a large enough effect; inconclusive = small, poorly fitted or top-dose-only effect; inactive = no such curve, though single readings can be large or run the other way; note: potency is the fitted concentration of half-maximal effect; % is set by controls: 0 for no effect and ±100 for the full control effect; nearly all actives have a fitted effect of over 60% in size
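First, TGR (20 nM dispensed) and NADPH were mixed with compound. Second, a 15 min room-temperature incubation followed. Third, further NADPH and then DTNB were added to start the reaction. Finally, TNB absorbance was monitored kinetically.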
FMDV inh = foot and mouth disease virus antiviral activity; FMDV antiviral cell-based qHTS; Potency, µM (titrated, usually from 57.9 µM), without a hit: at the top dose activity change, negative = inhibition, actives largely listed as inhibitors; 410,000 tested, 1.2% active; calls by dose curve; tested in HEK293T cells; note: read-out not given here; potency is the fitted concentration of half-maximal effect; % is set by controls: 0 for no effect and ±100 for the full control effect; nearly all actives have a fitted effect of over 45% in size
* hit, by the source's call; ? = inconclusive; / = no result given; + = active, no number. Most compounds without a hit are left out; they make up all but 12% or so of the library.

SMILES	Shiga toxin inh	CHX counter	Sm TGR block	FMDV inh
CC(C)(C)n1nnnc1C(c1cccnc1)N1CCN(c2cccc(C(F)(F)F)c2)CC1 (centres undefined)	-4	-4	-12%	?
O=C(COc1ccc2c(c1)OCO2)Nc1nncs1	33	18*	-13%	0%
O=c1c2ccccc2oc2ccc(C#CC3(O)CCCCC3)cc12	/	/	/	32µM*
Cn1c(CNC(=O)CSc2n[nH]c(-c3ccccc3)n2)nc2ccccc21	/	/	-3%	1%
Cc1ccsc1/C=N/NC(=O)C1CC(=O)N(c2ccc(F)cc2)C1 (centres undefined)	-5	-1	-10%	9%
O=C(N/N=C\c1coc2ccccc2c1=O)c1ccco1	16	14	28µM*	7%
Nc1nc(-c2ccccc2)cn1/N=C/c1ccccc1	34	38*	?	46%
CC(Sc1ccccn1)C(=O)Nc1ccc2c(c1)OCCO2 (centres undefined)	/	/	-8%	25%
O=C(CSc1nnc(-c2cccs2)o1)Oc1ccccc1Cl	/	/	-2%	-12%
COc1cccc(NC(=O)c2ccc[n+](C)c2)c1	2	-2	3%	-4%
CC(C)CCn1c(=O)c2sccc2n2c(CCCC(=O)Nc3ccc(F)c(Cl)c3)nnc12	/	/	-5%	-9%
Cc1cc(C)n2nc(C(=O)NCCc3ccccc3)nc2n1	92*	68*	16%	27%
COc1ccccc1NC(=O)COc1ccc(/C=N/NC(=O)CSCc2ccc(Cl)cc2)cc1	-11	-3	-8%	18µM*
O=C(c1ccc2c(=O)n3c(nc2c1)CCCCC3)N1CCN(c2ccccc2)CC1	-9	0	0%	-13%
O=S1(=O)C=C(Sc2nc3cc(Cl)ccc3o2)c2ccccc21	40	18*	1.6µM*	28µM*
CC1N(C)c2cc(NC(=O)c3ccco3)ccc2C1(C)C (centres undefined)	74*	44*	?	23%
COc1c(Cl)cccc1-c1cn2ccccc2n1	57	35*	11%	19%
Cc1nn(C)c(C(=O)N/N=C/c2ccc(Br)cc2)c1Cl	-1	-3	5%	-16%
COc1cc(C(=O)N(Cc2cccnc2)c2nc3cc(C)c(C)cc3s2)cc(OC)c1OC	/	/	16%	-4%
CCNC(=O)NC(=O)C(C)Oc1ccc(Br)cc1Br (centres undefined)	98*	64*	5%	36%
Cc1ccc(C(=O)N/N=C/c2ccc([N+](=O)[O-])s2)cc1	-23	-3	-11%	2.8µM*
CSCCNC(=O)c1ccc2nc(C3CCCCC3)oc2c1	86*	20*	0%	28%
O=C(N/N=C/C=C\c1ccccc1[N+](=O)[O-])c1cc(-c2ccc3ccccc3c2)n[nH]1	25	11*	-25%	11%
CCOc1cc(CNCc2ccccc2)ccc1OCc1ccc(Cl)cc1	-13	-6	-2%	?
Nc1cc(C(=O)OCC(=O)N2CCOCC2)ccc1Cl	58*	35*	-2%	19%
SMILES	Shiga toxin inh	CHX counter	Sm TGR block	FMDV inh
O=C1N(c2ccccc2)CCN1c1ccccc1	/	38*	5%	0%
Cc1cccc(NC(=S)Nc2ccccn2)c1C	-2	-1	7%	4%
O=C(c1ccc2nc(-c3ccco3)c(-c3ccco3)nc2c1)N1CCC2(CC1)OCCO2	32	4	1.6µM*	22%
CC(C)n1c(SCC(=O)c2ccc(F)cc2)nc2c(sc3ccccc32)c1=O	/	/	6%	-12%
CCN(CC)C1CCN(C(=O)c2cnn(-c3nccc(-c4ccco4)n3)c2C(C)C)C1 (centres undefined)	/	/	/	-2%
CCCSc1ccc2nc(NC(=O)OC)[nH]c2c1	141*	35*	-5%	41%
Cc1csc(CN(C)C(=O)CC2C(=O)NCCN2Cc2ccccc2C)n1 (centres undefined)	/	/	/	4%
CCCS(=O)(=O)c1nc(S(=O)(=O)c2ccc(C)cc2)c(N2CCCC2)s1	-11	1	-2%	4%
COc1ccc(/C(C)=N/NC(=O)OC(C)(C)C)cc1[N+](=O)[O-]	79*	22*	-1%	18%
Cc1ccc(C)c(-c2csc(N/N=C/c3ccco3)n2)c1	95*	17	-20%	-9%
O=C(COC(=O)/C=C/c1ccco1)Nc1ncc(C(F)(F)F)cc1Cl	-2	-7	?	0%
Cc1ccc(O)c(NC(=S)NC(=O)C(C)C)c1	52*	16*	2%	21%
Cc1ccccc1NC(=O)c1ccc(S(=O)(=O)N(C)C)cc1	-2	-1	-15%	-11%
COc1ccc(OC)c(NC(=O)[C@H](CSCc2ccccc2)N2Cc3ccccc3C2=O)c1	/	/	-1%	-1%
Cc1ccc(C)c(OCc2nc3ccccc3n2C)c1	/	/	-4%	23%
Cc1ccc2nc(-c3ccc(-c4ccccn4)s3)cn2c1	69*	45*	-21%	-24%
CCOC(=O)N1CCN(C(=O)CSCC(=O)Nc2nc(-c3cccs3)cs2)CC1	11	-1	23%	14µM*
Cc1nc(SCCC(=O)O)c2ccccc2n1	-8	0	3%	/
O=C1c2ccccc2C(=O)N1CC(O)COc1ccc(Br)cc1 (centres undefined)	90	13*	-24%	1%
O=C(Cc1ccc(Br)cc1)Nc1cccc(Cl)c1	22	21*	14%	-5%
COc1ccc(NC(=O)CSc2nc3ccccc3c(=O)n2CCC(=O)NC2CCCCC2)c(OC)c1	/	/	1%	-1%
CCn1nnnc1SCC(=O)Nc1ccc(F)cc1	23	20	-8%	24%
CN(C)S(=O)(=O)c1ccc(N2CCCC2)c(C(=O)Nc2nc3ccccc3s2)c1	47*	14	-1%	50%
CCOc1cccc2c1OC(c1cc(OC)c(OC)c(OC)c1)N1N=C(c3ccc(C)o3)CC21 (centres undefined)	21	39*	45µM*	2%
CCN1C(=O)/C(=c2\sc3nc(=O)c(Cc4ccccc4)nn3c2=O)c2ccccc21	22	-2	3.5µM*	-8%
SMILES	Shiga toxin inh	CHX counter	Sm TGR block	FMDV inh
COc1ccc(C(=O)Nc2nnc(Cc3ccc(OC)c(OC)c3)s2)c(OC)c1	57	13*	-19%	-5%
CC(C)(C)c1ccc(Oc2ccc(NC(=O)CCC(=O)OCC(=O)c3ccccc3)cc2)cc1	/	/	3%	-13%
CCCCOc1ccc(C(=O)NCc2nnnn2-c2ccc(C)c(C)c2)cc1	/	/	4%	-1%
CC(=C1C(=O)c2ccccc2C1=O)N1CCN(C/C=C/c2ccccc2)CC1	-18	9	?	19%
O=C(c1ccc2c3n(nc2c1)-c1ccc(Cl)cc1CO3)N1CCCCC1	70*	46*	0%	71%
CCCCOc1[nH]c2nc(-c3ccco3)n(Cc3ccco3)c(=N)c2c1C#N	6	16*	?	-10%

High-throughput results: PubChem BioAssay, National Center for Advancing Translational Sciences (NCATS)
